According to PubChem BioAssay AID743279 (National Center for Advancing Translational Sciences (NCATS), 2014):
Out of some 360,000 compounds screened, about 17,000 (4.7%) were called active. Inconclusive results (about 5%) are left out. The list comes from a sample in which actives are over-represented; it also holds similar structures and randomly drawn compounds. Unmarked numbers belong to inactive results. No stated cut-off is given here; in the data, active means activity change below about -50%; inconclusive means mostly about -30% to -49%; inactive means weaker than that.

Test: qHTS for Inhibitors of Inflammasome Signaling: IL-1-beta AlphaLISA Primary Screen
Settings: THP-1 LPS/ATP IL-1B secretion, 16 h; at 57.5 µM, stronger effect = lower value
Outline: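 Secreted IL-1B measured by AlphaLISA bead assay after 16 h compound exposure of THP-1 cells; compounds (final up to 57.5 uM) added 1 h before LPS (250 ng/mL) and ATP (1.25 mM) stimulation; lower signal means less secretion.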
On the % scale 0 is the no-effect control and ±100 the full control effect.

SMILES | activity change
O=c1c2c(-c3ccccc3)ccnc2[nH]n1-c1ccccc1 | -16.4%
CCC(C)Sc1nc2c(c(=O)[nH]c(=O)n2C)n1CC(O)COc1cccc2ccccc12 (stereo not given) | 23.6%
CC(=O)N=c1ncn(CC(COC(C)=O)OC(C)=O)c2nc[nH]c12 (stereo not given) | -17.6%
COC(=O)c1ccccc1Sc1c(/C=N/OCc2ccc(Cl)cc2)c(C(F)(F)F)nn1C | 20.2%
Cc1cc(C(=O)NC2CCN(Cc3ccccc3)CC2)n[nH]1 | -8.74%
CC(=O)Nc1ccc(NC(=O)C(C)OC(=O)c2ccccc2C(=O)c2ccc(Cl)c([N+](=O)[O-])c2)cc1 (stereo not given) | -108% (active)
Cc1onc(-c2ccccc2Cl)c1C(=O)OCC(=O)c1ccccc1 | -25.9%
Cc1ccn2c(-c3csc(Nc4ccc(C(=O)O)cc4)n3)c(C)nc2c1 | 30.5%
O=c1cc(N2CCCCC2)c(-c2ccccc2)nn1Cc1cccc(F)c1 | -2.53%
COc1ccc(OC)c(C(=O)c2ccc(Cl)cc2)c1 | 1.55%
O=C1c2cccc3c([N+](=O)[O-])ccc(c23)C(=O)N1CC1CCCO1 (stereo not given) | -98.7% (active)
Cc1c(NC(=O)C(=O)N/N=C/c2cccs2)c(=O)n(-c2ccccc2)n1C | -21.9%
COCCNc1ccc(-c2n[nH]c(=O)c3ccccc23)cc1[N+](=O)[O-] | 20.3%
CC(=O)Nc1ccc(S(=O)(=O)NC(C)C(=O)OCCOc2ccc(F)cc2)cc1 (stereo not given) | -84.9% (active)
CN1CCC(N(C)C(=O)c2ccc(Cl)c(S(=O)(=O)Nc3ccc(Cl)cc3)c2)CC1 | -20%
Cc1ccnc(NS(=O)(=O)c2ccc(NC(=O)c3oc4ccc(F)cc4c3C)cc2)n1 | 4.03%
COc1ccc2sc(-c3ccc(N(C)C)cc3)c(-c3ccc4cc[nH]c4c3)c2c1 | -13.1%
C=CCn1nc(C(=O)OCC)cc1-c1sc(NC(=O)c2ccccc2)nc1C | -29.6%
Cn1c(CNC(=O)c2ccco2)nnc1SCC(=O)N1CCN(c2ccccc2)CC1 | 52%
CCCCNC(=O)C(C)N(CCN(C)C)C(=O)CCCCCN1C(=O)NC(c2ccc(Cl)cc2)C(C(=O)OCc2ccccc2)=C1C (stereo not given) | -52.2% (active)
NS(=O)(=O)c1ccc(CCNc2nc(C(F)(F)F)nc3ccccc23)cc1 | -29.6%
N=C1C(c2nc3ccccc3s2)=C(O)CN1NC(=O)c1ccc([N+](=O)[O-])cc1 | -90.6% (active)

SMILES | activity change
CCCc1nnc(NC(=O)CCC(=O)N2CCN(S(=O)(=O)c3ccc(OC)cc3)CC2)s1 | -1.97%
O=C(NCCCN1CCOCC1)c1ccc([N+](=O)[O-])cc1[N+](=O)[O-] | 47.3%
COc1cccc(CNc2nc(C(F)(F)F)nc3ccccc23)c1 | -81.4% (active)
CC1=C(C(=O)OCc2ccccc2)C(c2ccc(C(F)(F)F)cc2)NC(=O)N1CCCCCC(=O)O (stereo not given) | 5.05%
CC(C)(C)OC(=O)NC(Cc1ccccc1)C(=O)NC(CSC1CCCCO1)C(=O)NN (stereo not given) | -12%
Cc1ccc(Cn2c(C)c3cnn(CC(=O)NCCN4CCOCC4)c(=O)c3c2C)cc1 | -4.12%
C/C(CC(=O)Nc1ccc(Cl)cc1)=N\NC(=O)C(=O)NCCO | 11.5%
CCOC(=O)N(C)c1c(CC)nc2c(OCc3ccccc3C(=O)OC)cccn12 | 6.05%
O=C(CCNS(=O)(=O)c1ccc(Br)cc1)NCC1CCCO1 (stereo not given) | -2.41%
CCCNC(=O)c1cc(C2CCCN(C(=O)c3ccc4c(c3)CCO4)C2)on1 (stereo not given) | 25.3%
CCOc1cc(/C=C(/C#N)c2ccc(Cl)cc2)cc(Cl)c1OCC(=O)O | 31.7%
CCOC(=O)Nc1ccc2c(c1)N(C(=O)CCN1CCN(CCO)CC1)c1ccccc1CC2 | -7.2%
CC(C)Cn1cc(-c2cncc3nccn23)cn1 | -7.82%
C/C(=C\C(=O)c1cccnc1)Nc1ccc(C)c(C)c1 | -17.1%
CCCC/C=C/c1cccc2nncn12 | 0%
O=C1NC[C@H](Cc2ccc(O)cc2)N(C[C@H]2CCCN2C[C@H](Cc2ccccc2)N2C[C@H](Cc3ccccc3)N(CCc3ccccc3)C(=O)C2=O)C1=O | -12.9%
O=S(=O)(NCc1ccco1)c1cnc(Cl)c(Cl)c1 | -67.1% (active)
CO/N=C(\N)c1ccc([N+](=O)[O-])cc1 | -10.8%
O=[N+]([O-])c1ccc(C(S(=O)(=O)Cc2ccccc2)S(=O)(=O)Cc2ccccc2)cc1 | -14.4%
COc1ccc(-n2cc(-c3ccccc3)c3c(=S)nc[nH]c32)cc1 | 18.8%
CCOC(=O)[C@]12CCC=C1N(Cc1cccc3ccccc13)C(=O)[C@H](CC(=O)NCc1cccc(C(F)(F)F)c1)C2 | -21.1%
O=S1(=O)CCN(Cc2ccccc2)CC1 | -15.7%

SMILES | activity change
O=C(CSc1ncnc2sccc12)N1CCN(C(=O)c2cccs2)CC1 | -0.616%
CC(=O)Nc1cc(-c2ccc(N3CCN(C)CC3)cc2)cn2c(-c3ccc(F)cc3)cnc12 | -91.8% (active)
c1ccc(-c2cc3c(NCC4COc5ccccc5O4)ncnc3s2)cc1 (stereo not given) | -59.2% (active)
Cc1cc2[nH]ncc2cc1NC(=S)NC(=O)c1ccccc1 | -1.02%
COc1cccc(/C=C2/SC(=S)N(CC(=O)NC3C=CS(=O)(=O)C3)C2=O)c1 (stereo not given) | -11%
COc1ccc(C(O)c2nc(-c3ccc(OC)nc3)cs2)cc1 (stereo not given) | 36.7%
CNC(=O)c1ccc(CN(C)C(=O)c2cc(C3CC3)nc3c2cnn3C(C)C)cc1 | -23.4%
CC(=O)c1c(N2CCOCC2)nc(=S)n(Cc2ccccc2)c1C | 30.6%
O=S(=O)(c1cccc(C(F)(F)F)c1)N1c2ccccc2-n2cccc2C1c1cccnc1 (stereo not given) | 41.9%
O=C(Nc1ccc(F)cc1)C(=O)c1cn(CC(=O)N2CCOCC2)c2ccccc12 | 8.7%
CCCS(=O)(=O)NC(=O)C1(C)CCN(C(=O)c2sccc2C)C1 (stereo not given) | 6.04%
Cc1cccc(-n2c(=O)c3c(C)c(C)sc3n(CC(N)=O)c2=O)c1 | 16.6%
O=C(Nc1cc(S(=O)(=O)N2CCCCC2)ccc1Cl)C1COc2ccccc2O1 (stereo not given) | -6.17%
CCCn1c(=N)n(CC(=O)c2ccc(Cl)c(Cl)c2)c2ccccc21 | -91.6% (active)
Cc1[nH]c(C)c(S(=O)(=O)N2CCC(C)CC2)c1C(=O)N1CCCC1 | -16.2%
CN1CCN(C(=O)C2=C[C@H](c3ccc4c(c3)OCO4)C[C@H](OCc3ccc(CO)cc3)O2)CC1 | -10.6%
CC1CCCN(C(=O)Cn2c(=O)oc3cc(S(=O)(=O)N4CCCCC4C)ccc32)C1 (stereo not given) | 11.7%
Cc1c(NC(=O)c2coc(=O)c(Br)c2)c(=O)n(-c2ccccc2)n1C | -72.5% (active)
CCOc1ccc2[nH]c(=O)c(CN(Cc3nnnn3CCc3ccccc3)CC3CCCO3)cc2c1 (stereo not given) | -29.1%
CC1(c2cccc(N)c2)OCCO1 | -13.4%
CC(C)(C)OC(=O)NCCCCCNC(=O)c1[nH]cnc1C(=O)Nc1nccs1 | -8.09%
CC1(C)CC(N2CCN(C(c3ccccc3)c3ccccc3)CC2)=CC(=[N+]2CCCCC2)C1 | -71.2% (active)

SMILES | activity change
Cc1cccc(S(=O)(=O)N(C)C[C@H]2OCc3cnnn3CCCC(=O)N([C@@H](C)CO)C[C@H]2C)c1 | 16.6%
N#CCc1c[nH]c2ccc([N+](=O)[O-])cc12 | -1.78%
O=C(O)CC1(CC(=O)Nc2cccc(C(F)(F)F)c2)CCCC1 | 16.7%
O=C(Nc1ccccc1)C1CC(=O)n2c(nc3ccccc32)N1 (stereo not given) | -5.02%
COc1ccc(CNC2CCCCC2)cc1 | -4.21%
O=C1/C(=C\c2cccnc2)CN(Cc2ccccc2)C/C1=C\c1cccnc1 | -107% (active)
COc1ccc(NC(=O)/C(N=Nc2cccc(S(=O)(=O)Nc3ccc(SC(F)F)cc3)c2)=C(\C)O)cc1 | 2.19%
COc1cccc(CNc2nc(NCc3cccs3)nc3ccsc23)c1 | -4.63%
COc1ccc(NS(=O)(=O)c2cc(NC(=O)CC(=O)c3ccc([N+](=O)[O-])cc3)ccc2C)cc1 | -19.6%
O=[N+]([O-])/C=C/c1ccc2c(ccn2Cc2ccccc2)c1 | -90.5% (active)
O=C(Nc1ccc(Cl)cn1)c1ccccc1-c1ccccc1 | 7.39%
CCCCC(=O)N1CC2(C)CN(C(=O)CCCC)CC(C)(C1)C2=O | 14%
CC(=O)c1ccc(S(=O)(=O)N(C)CCCC(=O)N(C)Cc2ccccc2F)cc1 | -0.0792%
C[C@@H]1CN([C@H](C)CO)C(=O)c2cc(Br)cnc2O[C@@H]1CN(C)Cc1cncnc1 | -0.234%
CCOc1cc(/C=N/NC(=O)c2ccncc2)cc(Br)c1O | -14.1%
COc1ccc(C(C)(NC(C)=O)c2nc(-c3ccc(S(C)(=O)=O)cc3)cs2)cc1 (stereo not given) | -7.6%
CCOc1ccccc1N1CCN(C(=O)COc2ccc3c(C)cc(=O)oc3c2)CC1 | 23%
Cc1cc(C)c(NC(=O)CSc2nc3ccncc3[nH]2)c(C)c1 | -69.3% (active)
COc1cccc2sc(N(CCCN(C)C)C(=O)CCS(=O)(=O)c3ccccc3)nc12 | -103% (active)
